Source: PubChem
DT40 TDP1 CPT = growth inhibition of DT40 Tdp1-/-;hTDP1 cells with camptothecin (screen for TDP1 inhibitors); 420,000 tested, 12% active; AID 686979; Potency, µM (series often up to 46.2 µM), hits mostly inhibitors; chicken DT40 Tdp1-/-;hTDP1 cells + 20 nM CPT, ATP luminescence, 48 h; note: nearly all actives have a fitted effect of over 55% in size
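Chicken DT40 Tdp1-/- cells complemented with human TDP1, 400 cells/well, exposed to compounds plus 20 nM camptothecin for at least 48 h at 37 C; viability read as ATP content by CellTiter-Glo luminescence.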
uPA surface inh = cell surface uPA generation inhibition; cell surface uPA generation assay, qHTS; Potency, µM (titrated, usually from 38.3 µM), most hits filed as inhibitors; 330,000 tested, 0.31% active; active = well fitted inhibition curve with a large enough effect; inconclusive = small, poorly fitted or top-dose-only effect; inactive = no such curve, though single readings can be large or run the other way; tested in mouse RAW 264.7 cells; note: nearly all actives have a fitted effect of over 55% in size
HT1080 IDH1KD tx = HT-1080 IDH1 knockdown cell toxicity (counter line) | Potency, µM (doses to about 46.1 µM), most hits filed as cytotoxic | HT-1080 IDH1 knockdown viability, ATP luminescence, 48 h | AID 686971 | 360,000 tested, 2% active
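In this qHTS, HT-1080 cells depleted of IDH1 are exposed for 48 h at 37 °C to compound titrations. Toxicity is scored from CellTiter-Glo luminescence, with DMSO as full viability and medium alone as none.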
IL-1B inflam inh = inhibitors of inflammasome signaling (IL-1 beta secretion); THP-1 LPS/ATP IL-1B secretion, AlphaLISA, 16 h; stronger effect = lower value; activity change, % at 57.5 µM; 360,000 tested, 4.7% active; AID 743279; in the data active = activity change below about -50%; inconclusive = mostly about -30% to -49%
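THP-1 cells pretreated 1 hr with compounds (up to 57.5 uM final), then stimulated with LPS (250 ng/mL final) plus ATP (1.25 mM final); secreted IL-1B measured by AlphaLISA after 16 hr, decreased signal indicating inhibition.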
DT40 TDP1 no CPT = qHTS for Inhibitors of human tyrosyl-DNA phosphodiesterase 1 (TDP1): qHTS in cells in absence of CPT | 420,000 tested, 15% active | DT40 Tdp1-/- hTDP1 cells, no CPT, ATP luminescence, 48 h | Potency, µM (highest dose often 46.2 µM), usual class: inhibitors; note: nearly all actives have a fitted effect of over 55% in size
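A cellular qHTS used chicken DT40 cells lacking endogenous Tdp1 but carrying stably transfected human TDP1. Compounds were applied without camptothecin, and cell growth kinetics were judged by ATP-dependent luminescence after ≥48 hr.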
HT1080NT lethal = kills 2HG-producing HT-1080-NT fibrosarcoma cells; AID 686970; 360,000 tested, 1.6% active; HT-1080-NT fibrosarcoma viability, CellTiter-Glo ATP luminescence, 48 h; Potency, µM (doses to about 46.1 µM), actives largely listed as cytotoxic;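 note: NT is the 2HG producing partner of a matched IDH1 knockdown line; nearly all actives have a fitted effect of over 55% in size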
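Viability by CellTiter-Glo luminescence after 48 h compound exposure at 37C of HT-1080-NT cells (750/well, RPMI, 5% FBS). % activity scaled between DMSO wells and medium-only wells, then curve-fitted and categorized by curve class.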
Large screens that a line does not name were inactive. The list is not random: actives were taken first. Their share in the collection is about 19%. Unless noted, calls come from the whole dose curve; as a rule, active = well fitted curve in the direction sought with a large enough effect; inconclusive = small, poorly fitted or top-dose-only effect, or another doubt; inactive = no such curve, though single readings can be large; an effect the other way counts as inactive or inconclusive.

N=c1n(CC(=O)c2ccc([N+](=O)[O-])cc2)c2ccccc2n1Cc1ccc(Cl)cc1	DT40 TDP1 CPT 2.9µM, DT40 TDP1 no CPT 5.2µM
Cc1cc(Br)ccc1NC(=O)C(C)c1ccc([N+](=O)[O-])cc1 (stereo not drawn)	DT40 TDP1 CPT inconclusive, DT40 TDP1 no CPT 25.9µM
O=[N+]([O-])c1ccc(N/N=C/c2sc(N3CCOCC3)nc2-c2ccccc2)c(S(=O)(=O)Nc2ccc(Cl)cc2)c1	DT40 TDP1 CPT 1.64µM, uPA surface inh inconclusive, IL-1B inflam inh inconclusive, DT40 TDP1 no CPT 1.03µM
Cc1c2cnn(-c3ccccc3)c(=O)c2c(C)n1C(C)C(=O)Nc1ccccc1C(F)(F)F (stereo not drawn)	DT40 TDP1 CPT inconclusive (no result: uPA surface inh, HT1080 IDH1KD tx, IL-1B inflam inh, HT1080NT lethal)
Cc1cnc(C)c(Nc2nc(C(N)Cc3ccc(F)cc3)cs2)n1 (stereo not drawn)	DT40 TDP1 CPT 26µM, HT1080 IDH1KD tx inconclusive, DT40 TDP1 no CPT inconclusive, HT1080NT lethal 21µM (no result: uPA surface inh)
CC1C(c2ccccc2)=NNc2nc3c(c(=O)n(C)c(=O)n3C)n21 (stereo not drawn)	DT40 TDP1 CPT inconclusive, DT40 TDP1 no CPT 11.6µM
Cc1ccc2oc(C(=O)Nc3ccc(S(=O)(=O)Nc4nc(C)cc(C)n4)cc3)cc(=O)c2c1	none (no result: uPA surface inh, HT1080 IDH1KD tx, IL-1B inflam inh, HT1080NT lethal)
O=C(Oc1csc(=S)n1C(=O)c1ccccc1)c1ccccc1	DT40 TDP1 CPT inconclusive, DT40 TDP1 no CPT inconclusive
Cc1ccc(C(=O)OC(C)C(=O)N(C)C2CCCCC2)cc1S(=O)(=O)N1CCCCC1 (stereo not drawn)	DT40 TDP1 CPT inconclusive, DT40 TDP1 no CPT 23.1µM
CC(=O)Nc1ccccc1-c1nc(CNC(=O)c2cccc(-n3cccn3)c2)c(C)o1	none (no result: uPA surface inh, HT1080 IDH1KD tx, IL-1B inflam inh, HT1080NT lethal)
CC1=C(C(=O)N(C(C)C)C(C)C)CC(CC(=O)NCc2cccc3ccccc23)C(=O)N1Cc1ccccc1 (stereo not drawn)	DT40 TDP1 CPT inconclusive, IL-1B inflam inh inconclusive, DT40 TDP1 no CPT 15µM (no result: uPA surface inh)
O=C(NCc1ccccc1)C1=C[C@H](c2ccc3c(c2)OCO3)C[C@H](OCc2ccc(CO)cc2)O1	DT40 TDP1 CPT 6.51µM, DT40 TDP1 no CPT inconclusive
O=C(NCCc1ccccc1)C(=O)NCC(c1cccnc1)N1CCN(c2ccccc2F)CC1 (stereo not drawn)	DT40 TDP1 CPT 20.6µM, DT40 TDP1 no CPT inconclusive (no result: uPA surface inh, HT1080 IDH1KD tx, IL-1B inflam inh, HT1080NT lethal)
COc1cc(OC)c(OC)cc1CCC(C)NCCC(c1ccccc1)c1ccccc1 (stereo not drawn)	DT40 TDP1 CPT 6.5µM, HT1080 IDH1KD tx inconclusive, IL-1B inflam inh -65, DT40 TDP1 no CPT 5.8µM, HT1080NT lethal inconclusive
Cc1ccc(C2=Nc3ccccc3N(CC(=O)Nc3ccccc3F)C(=O)C2)cc1C	DT40 TDP1 CPT 23µM, DT40 TDP1 no CPT 26µM (no result: uPA surface inh, HT1080 IDH1KD tx, IL-1B inflam inh, HT1080NT lethal)
O=S1(=O)N[C@@H](Cc2ccccc2)COc2cccc(N3CCN(Cc4ccccc4F)CC3)c21	DT40 TDP1 CPT inconclusive, HT1080 IDH1KD tx inconclusive, DT40 TDP1 no CPT 18µM, HT1080NT lethal inconclusive (no result: uPA surface inh)
O=C1c2ccc(Cl)cc2S(=O)(=O)c2cccc(C(=O)N3CCC(Cc4ccccc4)CC3)c21	DT40 TDP1 CPT inconclusive, uPA surface inh inconclusive, HT1080 IDH1KD tx inconclusive, IL-1B inflam inh -99.2, DT40 TDP1 no CPT 23.1µM, HT1080NT lethal inconclusive
Cc1cc(C(=O)NC2CCCc3c2cnn3-c2ccc(C(C)(C)C)cc2)n[nH]1 (stereo not drawn)	DT40 TDP1 CPT 21µM, uPA surface inh inconclusive, DT40 TDP1 no CPT 12µM
COC(=O)c1ccc(NC(C)C(=O)OC)c([N+](=O)[O-])c1 (stereo not drawn)	none
Cc1ccc(NC(=O)CC2Nc3ccccc3NC2=O)cc1C (stereo not drawn)	none (no result: uPA surface inh, HT1080 IDH1KD tx, IL-1B inflam inh, HT1080NT lethal)
CC1C(=O)N(Cc2cn(CCC3OCCCO3)nn2)CCS(=O)(=O)N1Cc1ccc(-c2ccc(Cl)c(Cl)c2)cc1 (stereo not drawn)	DT40 TDP1 CPT 4.1µM, HT1080 IDH1KD tx 21µM, DT40 TDP1 no CPT 3.7µM, HT1080NT lethal inconclusive (no result: uPA surface inh)
CCOC(=O)c1cc(-c2ccccc2)sc1NC(=O)c1cc(OC)c(OC)c(OC)c1	DT40 TDP1 CPT inconclusive, DT40 TDP1 no CPT 18µM
